59 molecules from PubChem BioAssay AID2235 (The Scripps Research Institute Molecular Screening Center, 2010) can be followed below.

Hit rate of the full screen: of about 320,000 compounds, about 2,800 (0.88%) were called active.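 The calls were made as follows: active = inhibition above the mean inhibition of all tested compounds plus 3 SD, computed separately for each screening campaign (cut at about 15% in these data); inactive = the rest.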 For the sample, actives were picked, then their nearest neighbours and some compounds at random.

This experiment deals with Serine/threonine-protein phosphatase PP1-alpha catalytic subunit (Homo sapiens) (UniProt P62136). The experiment can be described thus: inhibition of human PP1 catalytic subunit – biochemical, fluorescence, OMFP substrate, single point, counter-screen for PP5 inhibitor project, primary screen (AID 2235). To be noted: purified PP1alpha, at 6.7 µM, stronger effect = higher value.
Sequence of Serine/threonine-protein phosphatase PP1-alpha catalytic subunit (Homo sapiens) (P62136 whole entry, looked up): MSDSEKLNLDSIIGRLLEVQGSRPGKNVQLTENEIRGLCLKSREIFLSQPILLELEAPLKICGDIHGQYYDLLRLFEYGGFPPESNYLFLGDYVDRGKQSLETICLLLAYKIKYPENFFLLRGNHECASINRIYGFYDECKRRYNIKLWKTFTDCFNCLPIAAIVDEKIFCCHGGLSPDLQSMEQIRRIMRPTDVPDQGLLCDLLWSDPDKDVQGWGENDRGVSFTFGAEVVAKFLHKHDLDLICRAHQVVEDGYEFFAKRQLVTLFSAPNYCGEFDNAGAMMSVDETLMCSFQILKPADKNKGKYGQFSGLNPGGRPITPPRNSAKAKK
With `Cc1ccc(C)c2[nH]c(=O)c(CN(Cc3cccnc3)C(=S)NCc3ccco3)cc12`, the inhibition is 1.73% (inactive).
Take `O=C1OC(c2ccc(Cl)cc2)=N/C1=C\c1cccnc1`: the inhibition was -0.8% (inactive).
Consider `CCn1c(SCC(=O)Nc2ccc(Br)cc2)nc2sc3c(c2c1=O)CCN(C)C3`, for which the inhibition was 3.91% (inactive).
With `C/C(=N\NC(=O)CC(C)C)c1c(C(F)(F)F)[nH]n(-c2nc3ccccc3s2)c1=O` the figure was 4.43% (inactive); with `COC(=O)c1cc(NC(=O)C2C3C=CC(C3)C2C(=O)O)cc(C(=O)OC)c1` (centres undefined), 2.03% (inactive).
With `CC(=O)Oc1cc2c(C(=O)NCCN3CCOCC3)c(C)oc2c2ccccc12`, the inhibition is -0.6% (inactive).
With `CC(=O)Nc1ccc(NC(=O)CSc2nnc(COc3ccccc3C)n2CC2CCCO2)cc1` (centres undefined), the inhibition is 16.9% (active).
Consider `Cc1cc(C)nc(-n2nc(C)cc2NC(=O)c2ccc(F)cc2F)n1`, for which the inhibition is -0.61% (inactive).
Under `O=C(/C=C/c1ccco1)Nc1cccc(-c2nc3ccccc3[nH]2)c1` stands -1.53% (inactive).
Under `Cc1ccc(NC(=O)CSc2nnc(COc3ccccc3C)o2)cc1` stands -4.67% (inactive); under `O=[N+]([O-])c1ccccc1/C=N/n1c(COc2ccccc2)n[nH]c1=S`, 19.8% (active); under `COc1cc(NC(=O)COC(=O)c2cnc(C)cn2)c(C)cc1[N+](=O)[O-]`, -3.47% (inactive).
Turning to `Oc1c(Cl)cc(Cl)c(Cl)c1Cc1c(O)c(Cl)cc(Cl)c1Cl`, the inhibition is 21% (active).
Regarding `O=C(/C=C/c1cccc([N+](=O)[O-])c1)N1CCN(Cc2ccccc2)CC1`, the inhibition is 1.31% (inactive).
Take `N#Cc1c(Cl)nc(-c2cccnc2)nc1-c1ccccc1`: the inhibition is -1.04% (inactive).
On to `CCOc1ccc(C)cc1S(=O)(=O)NC1CCCCCC1`, for which the inhibition was 0.47% (inactive).
With `CCCn1nnnc1NCc1ccc(CC)cc1` the figure was 0.05% (inactive).
With `CC(C)Oc1ccc(CC(=O)NNC(=S)Nc2ccc(Br)cc2)cc1` the figure was 6.13% (inactive); with `CCc1ccc(CNC(=O)C2CCN(c3nnc(C)c4c(C)n(-c5ccc(C)cc5)nc34)CC2)cc1`, 16.5% (active); with `O=C(Nc1ccc(S(=O)(=O)NCC2CCCO2)cc1)c1ccc(F)cc1` (centres undefined), 1.04% (inactive).
Regarding `CCCn1c(C)cc(-c2csc(NC(=O)CCc3nc4ccccc4c(=O)[nH]3)n2)c1C`, the inhibition is 15.3% (active).
For `CC(C)(C)Nc1nc(-c2ccccn2)nc2ccccc12`, the inhibition is 18.4% (active).
With `Cc1ccc2nc(SCC(=O)Nc3cccc4ccccc34)nc(=O)n2c1` the figure was -4.71% (inactive); with `O=C(COC(=O)Cc1ccccc1F)NNC(=O)c1ccc(Cl)cc1`, -4.59% (inactive); with `Cn1c(=N)n(CC(O)c2ccccc2)c2ccccc21` (centres undefined), -1.18% (inactive).
Take `Cn1c(Nc2cccc(Cl)c2)nc2ccccc21`: the inhibition is -3.75% (inactive).
For `Cn1cnc(C(F)(F)F)c1-c1ccc([N+](=O)[O-])cc1`, the inhibition was -0.23% (inactive).
Consider `O=C(NCC(c1ccco1)N1CCc2ccccc2C1)c1ccccc1Cl` (centres undefined), for which the inhibition is -5.84% (inactive).
With `Cc1ccc(S(=O)(=O)N2[C@@H](c3ccccc3F)C(C(=O)O)=CC[C@H]2c2ccc(Cl)cc2)cc1` the figure was 4.64% (inactive).
On to `CCNS(=O)(=O)c1ccc(NC(=O)Nc2cccc(C(F)(F)F)c2)cc1`, for which the inhibition was 34.2% (active).
With `COCCCn1c(-c2cccs2)nc2nc3ccccc3nc21` the figure was -1.53% (inactive).
With `CCCCCN(C(=O)NC(=O)Nc1cccc(C)c1C)S(C)(=O)=O`, the inhibition is 4.61% (inactive).
Under `c1ccc(-c2nccc(-c3ccc(-n4cnc5ccccc54)cc3)n2)nc1` stands 44.6% (active).
With `CCN(c1ccccc1)S(=O)(=O)c1ccc(C(=O)Nc2nccs2)cc1` the figure was 1.49% (inactive); with `CC(=O)Nc1ccc(S(=O)(=O)N2CCC(NC(=O)c3ccccc3)CC2)cc1`, 0.38% (inactive); with `COC(=O)/C(C#N)=C/c1occc1C`, -1.37% (inactive).
With `O=C(C1=C(O)C(=O)N(Cc2ccccc2)C1c1cccnc1)c1ccco1` (centres undefined) the figure was 0.59% (inactive).
Take `O=C(COC(=O)c1ccccc1Br)Nc1nnc(-c2ccccc2)o1`: the inhibition was 13.9% (inactive).
On to `O=C(CSc1nnc(C2CC2)n1Cc1ccccc1)Nc1cccnc1Cl`, for which the inhibition was 18% (active).
Turning to `O=C(Nc1ccc(C(=O)N2CCOCC2)cc1)Nc1cccc(C(F)(F)F)c1`, the inhibition was 0.27% (inactive).
As to `O=C(NCc1ccc2c(c1)OCO2)C12CC3CC(CC(C3)C1)C2`, the inhibition is -3.56% (inactive).
As for `O=C1NN(c2ccccc2)C(=O)/C1=C/c1ccc(-c2cccc(C(=O)O)c2)o1`, the inhibition was 5.88% (inactive).
On to `C#CCOCCOCCOCCNc1nc(N2CCN(C(=O)CCCCCCCCCCNC(=O)Cn3cc(CCCCCN)nn3)CC2)nc(N2CCN(C(=O)CCCCCCCCCCNC(=O)[C@H](CO)n3cc(CCCSC)nn3)CC2)n1`, for which the inhibition is 64.7% (active).
With `O=C(/C=C/c1ccc(F)cc1)NC(=S)NNC(=O)c1cccnc1` the figure was 24.8% (active).
With `Cc1ccc(-c2nn(-c3ccccc3)cc2/C=C/C(=O)Nc2cccc(S(N)(=O)=O)c2)cc1` the figure was 2.13% (inactive); with `CC(C)(C)NC(=O)Cn1c(SCC(=O)Nc2nccs2)nc2ccccc21`, -0.87% (inactive); with `O=C(O)c1cccc(NC(=O)c2cc(-c3cccc(Cl)c3)nc3ccccc23)c1`, 8.21% (inactive).
With `N#Cc1ccc(Oc2cc(C(F)(F)F)nc(-c3ccccn3)n2)cc1` the figure was -1.29% (inactive).
Consider `CCCNC(=O)c1ccc(N2CCC3(CC2)CC(c2cccc(Br)c2)=NO3)c(NC(=O)c2ccco2)c1`, for which the inhibition was 15.6% (active).
With `COc1ccc(/C=C2\SC(=O)N(CCC(=O)NC3CCS(=O)(=O)C3)C2=O)cc1` (centres undefined) the figure was -1.73% (inactive).
Under `COc1ccc(C(=O)Nc2ncc3c(n2)-c2ccccc2CC3)cc1` stands -1.56% (inactive); under `O=C(NNC(=O)C(O)c1ccccc1)NC1CCCCC1` (centres undefined), -1.2% (inactive); under `N=c1c2c(-c3ccccc3)c(-c3ccccc3)n(Cc3ccccc3)c2ncn1CCCO`, 7.81% (inactive).
Regarding `COC(=O)C1=NNC2(c3ccc(C)cc3)C(=O)N(c3cccc(C)c3C)C(=O)C12` (centres undefined), the inhibition was 2.4% (inactive).
Under `Cc1cc(C)c(C(N)=O)c(Cl)n1` stands -1.75% (inactive).
As to `Cc1ccc(S(=O)(=O)N(C)c2ccc(OCC(=O)NC3=NCCS3)cc2)cc1`, the inhibition is -1.97% (inactive).
With `CCCN1CCN(C(=O)CCCNC(=O)c2ccc(Cl)cc2)CC1` the figure was -3.09% (inactive); with `CCn1cc(CNC(=O)c2cc([N+](=O)[O-])c(C)c([N+](=O)[O-])c2)cn1`, -2.81% (inactive).
Take `COc1cc(C2C(C(=O)c3ccc(C)o3)=C(O)C(=O)N2CCc2ccccc2)ccc1O` (centres undefined): the inhibition was 32.7% (active).

One may read the inhibition as the relative decrease from the control value, in per cent.
